Measured values reported in PubChem BioAssay (NCATS).
Records with an inconclusive call do not appear. A call without a number means that no potency is given here. Unmarked numbers belong to inactive results. The source made the active and inactive calls. The call rests on the fitted dose curve; in most records, active means well fitted curve in the direction sought with a large enough effect; inconclusive means small, poorly fitted or top-dose-only effect, or another doubt; inactive means no such curve, though single readings can be large; an effect the other way counts as inactive or inconclusive. Where a SMILES comes first, the peptide text is derived from it. Bridges are numbered along the chain shown (N, C = ends). [ ]: non-standard residue; d: D form. The star is where a group is joined. X1 = CC[C@@H](C)[C@@H](N)C1=N[C@H](C(=O)*)CS1; d(aIle) = CC[C@H](C)[C@@H](N)C(=O)O; dOrn = NCCC[C@@H](N)C(=O)O

Assays:
[1] = qHTS assay to identify small molecule inhibitors of chordoma cells - UCH-1 (AID 1259355); further: nearly all actives have a fitted effect of over 55% in size; further: potency means the concentration at half of the fitted maximal effect; series mostly up to about 46 µM
Outline: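 Cells (800/well) were seeded and left overnight at 37 C, 5% CO2, then treated with drugs at 15 concentrations plus a combination mix of auranofin, camptothecin, doxorubicin, rubitecan and topotecan. Viability after 48hr was read by CellTiter-Glo luminescence.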

[2] = qHTS assay to identify small molecule inhibitors of chordoma cells - UCH-2 (AID 1259356); further: series mostly up to about 46 µM

SMILES	Potency [1]	Potency [2]
CCOC(=O)C1=C(COCCN)NC(C)=C(C(=O)OC)C1c1ccccc1Cl (centres undefined)	inactive	inactive
CC(C)=CCC/C(C)=C/C=C/C(C)=C/C=C/C(C)=C/C=C/C=C(C)/C=C/C=C(C)/C=C/C=C(\C)CCC=C(C)C	inactive	inactive
O=C(Nc1ccc(O)cc1)c1ccccc1O	inactive	inactive
O=C1/C(=C\c2cccs2)CCC/C1=C\c1cccs1	inactive	inactive
CCC(=O)c1ccc2c(c1)N(CCCN1CCN(CCO)CC1)c1ccccc1S2	inactive	inactive
CC(=O)c1ccc2c(c1)N(CCCN1CCN(CCO)CC1)c1ccccc1S2	inactive	inactive
Cc1cccc(C)c1NC(=O)C1CCCCN1C (centres undefined)	inactive	inactive
Cn1c(=O)c2c(ncn2CCOC(=O)C(C)(C)Oc2ccc(Cl)cc2)n(C)c1=O	inactive	inactive
O=C(OC1C[C@@H]2CC3C[C@H](C1)N2CC3=O)c1c[nH]c2ccccc12 (some centres undefined)	inactive	inactive
Cn1c(O)c(N=NC(N)=S)c2ccccc21	inactive	
FC(F)(F)C(F)(F)C(F)(F)C(F)(F)C(F)(F)F	inactive	inactive
CCN(CC)C(=O)c1cccnc1	inactive	inactive
C=C1CC[C@H](O)CC1=C/C=C1\CCC[C@]2(C)[C@@H]([C@H](C)CC[C@@H](O)C(C)(C)O)CC[C@@H]12	inactive	inactive
CCCC(CCC)C(=O)OC1C[C@H]2CC[C@@H](C1)[N+]2(C)C (some centres undefined)	inactive	inactive
CCSc1ccc2c(c1)N(CCCN1CCN(C)CC1)c1ccccc1S2	inactive	
O=C1c2ccccc2C(=O)c2c1ccc(O)c2O	inactive	inactive
CC[C@@H](C(=O)[C@@H](C)[C@@H](O)[C@H](C)[C@@H]1O[C@@H]([C@@H](CC)C(=O)O)CC[C@@H]1C)[C@H]1O[C@]2(C=C[C@@H](O)[C@]3(CC[C@@](C)([C@H]4CC[C@](O)(CC)[C@H](C)O4)O3)O2)[C@H](C)C[C@@H]1C	11.2 µM (active)	inactive
Cc1cc(O)c2c(c1)O[C@@]1(C)CC[C@H]3C(C)(C)CCCC34CO[C@@H]2[C@H]41 (some centres undefined)	inactive	inactive
CC[C@@]1([C@@H]2O[C@@H]([C@H]3O[C@@](O)(CO)[C@H](C)C[C@@H]3C)C[C@@H]2C)CC[C@H]([C@]2(C)CC[C@]3(C[C@H](O)[C@@H](C)[C@@H]([C@@H](C)[C@@H](OC)[C@H](C)C(=O)O)O3)O2)O1 (stereo in doubt)	1.26 µM (active)	inactive
CC[C@@H]1/C=C(\C)C[C@H](C)C[C@H](OC)[C@H]2O[C@@](O)(C(=O)C(=O)N3CCCC[C@H]3C(=O)O[C@H](/C(C)=C/[C@@H]3CC[C@@H](Cl)[C@H](OC)C3)[C@H](C)[C@@H](O)CC1=O)[C@H](C)C[C@@H]2OC	inactive	inactive

SMILES	Potency [1]	Potency [2]
N#Cc1ccc2c(c1)N(CCCN1CCC(O)CC1)c1ccccc1S2	inactive	inactive
COc1cc(NCCCC(C)N)c2ncccc2c1 (centres undefined)	inactive	
CN(C)CCC(O)(c1ccccc1)c1ccccc1Cl (centres undefined)	inactive	inactive
CC1=C[C@H](O)CC(C)(C)[C@H]1/C=C/C(C)=C/C=C/C(C)=C/C=C/C=C(C)/C=C/C=C(C)/C=C/C1=C(C)C[C@@H](O)CC1(C)C	inactive	inactive
NC(=S)N=Nc1ccc(NN=C(N)N)cc1	inactive	inactive
FCOC(C(F)(F)F)C(F)(F)F	inactive	
COc1ccc2c(=O)c(C)c(-c3ccccc3)oc2c1CN(C)C	inactive	
COc1cc(S(C)=O)ccc1-c1nc2ncccc2[nH]1 (centres undefined)	inactive	inactive
CC[C@@H](C)[C@@H](N)C1=N[C@H](C(=O)N[C@@H](CC(C)C)C(=O)N[C@@H](CCC(=O)O)C(=O)N[C@@H](C(=O)N[C@@H]2CCCCNC(=O)[C@@H](CC(N)=O)NC(=O)[C@@H](CC(=O)O)NC(=O)[C@@H](Cc3cnc[nH]3)NC(=O)[C@@H](Cc3ccccc3)NC(=O)[C@@H]([C@H](C)CC)NC(=O)[C@@H](CCCN)NC2=O)[C@@H](C)CC)CS1 (X1-LE[d(aIle)][dK][dOrn][dI][dF][dH][dD][dN]; lactam 4-C)	inactive	inactive
C[C@@H]1C[C@H]2[C@@H]3C[C@H](F)C4=CC(=O)C=C[C@]4(C)[C@@]3(Cl)[C@@H](O)C[C@]2(C)[C@H]1C(=O)COC(=O)C(C)(C)C	inactive	inactive
CC(=O)OCC(=O)[C@@]1(O)CC[C@H]2[C@@H]3CCC4=CC(=O)CC[C@]4(C)C3=CC[C@@]21C	inactive	inactive
C=C1c2c(Cl)ccc(O)c2C(O)=C2C(=O)[C@]3(O)C(O)=C(C(N)=O)C(=O)[C@@H](N(C)C)[C@@H]3[C@@H](O)[C@H]12	inactive	inactive
c1ccc2c(c1)Sc1ccccc1N2CCN1CCCC1	inactive	inactive
CN(C)CCC=C1c2ccccc2C(C)(C)c2ccccc21	inactive	inactive
NC[C@@H]1O[C@H](O[C@H]2[C@@H](O)[C@H](O[C@@H]3[C@@H](O)[C@H](N)C[C@H](N)[C@H]3O[C@H]3O[C@H](CO)[C@@H](O)[C@H](O)[C@H]3N)O[C@@H]2CO)[C@H](N)[C@@H](O)[C@@H]1O	inactive	inactive
CC[C@H](CC[C@@H](C)[C@H]1CC[C@H]2[C@@H]3CC=C4C[C@@H](O)CC[C@]4(C)[C@H]3CC[C@]12C)C(C)C	inactive	inactive
Cc1cc(-c2ccc(N=Nc3c(S(=O)(=O)O)cc4cc(S(=O)(=O)O)cc(N)c4c3O)c(C)c2)ccc1N=Nc1c(S(=O)(=O)O)cc2cc(S(=O)(=O)O)cc(N)c2c1O	11.2 µM (active)	
COc1ccc2c(c1)OC(C)(C)C(c1ccccc1)C2c1ccc(OCCN2CCCC2)cc1 (centres undefined)	inactive	inactive
CN(C)CCCSc1ccccc1NC(=O)/C=C/c1ccccc1	inactive	inactive
CC(CCc1ccc(O)cc1)NCC(O)c1ccc(O)cc1 (centres undefined)	inactive	inactive
